Screens: PubChem BioAssay, National Center for Advancing Translational Sciences (NCATS)
This is a sample that favours compounds with a hit; in the whole collection about 2.4% have one here.
Cruzain Triton: inhibitors of Trypanosoma cruzi cruzain with detergent. purified cruzain, Z-FR-AMC fluorescence, 0.01% Triton. Potency, µM, without a hit: max response, negative = inhibition, actives largely listed as inhibitors. AID 1478. 200,000 compounds, 0.43% hits. P25779;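 further: plate controls were neutral wells for no effect and buffer without enzyme for full effect; nearly all actives have a fitted effect of over 40% in size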
Target sequence (P25779 123-467 limits assumed): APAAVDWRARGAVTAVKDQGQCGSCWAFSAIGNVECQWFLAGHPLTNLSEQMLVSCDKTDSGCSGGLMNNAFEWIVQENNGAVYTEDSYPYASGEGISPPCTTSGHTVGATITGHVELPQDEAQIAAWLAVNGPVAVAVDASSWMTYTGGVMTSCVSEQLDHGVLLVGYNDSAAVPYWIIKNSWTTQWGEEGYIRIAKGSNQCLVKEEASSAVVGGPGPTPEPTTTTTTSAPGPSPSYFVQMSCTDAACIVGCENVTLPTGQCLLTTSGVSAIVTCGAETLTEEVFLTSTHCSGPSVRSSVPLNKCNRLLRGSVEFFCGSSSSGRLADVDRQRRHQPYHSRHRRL
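Enzyme 1.5 nM, Z-FR-AMC 2 uM, NaOAc 100 mM pH 5.5, DTT 5 mM, Triton X-100 0.01%; 15 min RT compound preincubation; kinetic ex360/em450, 60 s delta.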
Cruzain inh noDet: blocks cruzain activity in detergent-free assay. Potency, µM, for inactives: max response, negative = inhibition, most hits filed as inhibitors. P25779. purified cruzain, Z-FR-AMC fluorescence, no detergent. AID 1476. 200,000 compounds, 2.3% hits;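 further: plate controls were enzyme without inhibitor for no effect and buffer without enzyme for full effect; nearly all actives have a fitted effect of over 40% in size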
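Detergent-free condition (0.00005% Triton X-100) in acetate buffer pH 5.5 with DTT. 1.5 nM enzyme and compound were pre-mixed 15 min, then 2 uM Z-FR-AMC substrate added; reaction progress from fluorescence change between first and third reads (60 s).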
* hit, by the source's call. The call rests on the fitted dose curve; in most records, active means well fitted curve in the direction sought with a large enough effect; inconclusive means small, poorly fitted or top-dose-only effect, or another doubt; inactive means no such curve, though single readings can be large; an effect the other way counts as inactive or inconclusive. Potency means the concentration at half of the fitted maximal effect.

For COc1ccc(-c2cn3nc(N4CCCC(C(=O)NCc5ccc(Cl)cc5)C4)sc3n2)cc1 (configuration not stated) the results were Cruzain Triton 14µM* and Cruzain inh noDet -2%.
Screening COc1ccc(-n2c(SCC(=O)Nc3ccc([N+](=O)[O-])cc3OC)nc3ccccc32)cc1 returned Cruzain Triton -1% and Cruzain inh noDet 7.9µM*.
`Cc1ccc(NC(=O)Nc2nnc(SCC(=O)N3CCC(C)CC3)s2)cc1` gave Cruzain Triton -4% and Cruzain inh noDet -13%.
For CCOc1cc(/C=N/NC(=O)c2cc(C)[nH]n2)ccc1OC(=O)c1ccc([N+](=O)[O-])cc1 the results were Cruzain Triton 4% and Cruzain inh noDet -1%.
Screening Cc1ccc(OCCSCc2nnc(NC(=O)Nc3cccc(Cl)c3)s2)cc1 returned Cruzain Triton -1% and Cruzain inh noDet 16µM*.
For N#C/C(=C\C1=C(N2CCOCC2)C(=C/c2cccc([N+](=O)[O-])c2)/CC1)C(=O)Nc1ccccc1F the results were Cruzain Triton -6% and Cruzain inh noDet 13µM*.
Screening C[C@@H]1C[C@H](OC(=O)c2ccccc2O)CC(C)(C)C1 returned Cruzain Triton 1% and Cruzain inh noDet -7%.
`COc1ccc(NC(=O)C2=CC(c3ccc4c(c3)OCO4)=NS(=O)(=O)N2C)cc1` gave Cruzain Triton -4% and Cruzain inh noDet inconclusive.
`COc1ccc(OCC(O)CN2CCC(CN3C(=O)c4cccc5cccc(c45)C3=O)CC2)cc1` (configuration not stated) gave Cruzain Triton -1% and Cruzain inh noDet 8%.
For Cc1ccc(OC(=O)CSc2nnc(-c3ccc4c(c3)OCO4)o2)c(C)c1 the results were Cruzain Triton -4% and Cruzain inh noDet -5%.
For COc1cc(/C=N/NC(=S)N/N=C/c2cc(OC)c(OC)c(OC)c2)cc(OC)c1OC the results were Cruzain Triton 14µM* and Cruzain inh noDet inconclusive.
Screening O=[N+]([O-])c1ccc(N/N=C\c2ccccc2OCc2ccccc2)cc1 returned Cruzain Triton -3% and Cruzain inh noDet 25µM*.
`COc1ccc(N2CCN(Cc3nc4c(c(=O)[nH]c(=O)n4C)n3Cc3ccccc3C)CC2)cc1` gave Cruzain Triton 0% and Cruzain inh noDet 8%.
`N#C/C(=C\c1cn(Cc2ccc(C#N)cc2)c2ccccc12)C(=O)NCc1cccs1` gave Cruzain Triton -3% and Cruzain inh noDet inconclusive.
`CCN(C(=O)Cn1c(=O)n(Cc2ccc3c(c2)OCO3)c(=O)c2ccc(C(=O)NC3CCCCC3)cc21)c1cccc(C)c1` gave Cruzain Triton -3% and Cruzain inh noDet 32µM*.
`CCc1nc(-c2ccc(C)c(S(=O)(=O)N3CCN(c4ccc(C(C)=O)cc4)CC3)c2)no1` gave Cruzain Triton -1% and Cruzain inh noDet 1%.
For COc1cc(Cl)c(C)cc1NC(=O)Cn1ncc2c1-c1cc(C)ccc1OC2 the results were Cruzain Triton -1% and Cruzain inh noDet -3%.
`CCOc1ccc(C(=O)Nc2ccc(-n3nncc3-c3ccccc3)cc2)cc1OCC` gave Cruzain Triton -5% and Cruzain inh noDet 16%.
Screening CCOC(=O)c1[nH]c2c(c1Cc1ccccc1)C(=O)CC(c1ccc(C(C)(C)C)cc1)C2 (configuration not stated) returned Cruzain Triton -4% and Cruzain inh noDet 10µM*.
`Cn1nccc1C(=O)OCC(=O)Nc1nc(-c2ccccc2)cs1` gave Cruzain Triton -8% and Cruzain inh noDet -6%.
`Cc1ccc(S(=O)(=O)n2nc(-c3ccccc3)nc2NCc2ccccc2Cl)cc1` gave Cruzain Triton -2% and Cruzain inh noDet -24%.
For CCCCSc1nc2c(cnn2-c2ccc(C)c(C)c2)c(=O)[nH]1 the results were Cruzain Triton 2% and Cruzain inh noDet 20µM*.
Screening c1ccc(-c2n[nH]c3c2oc2ccccc23)cc1 returned Cruzain Triton 1% and Cruzain inh noDet -15%.
Screening COc1ccc(/C=C\C(=O)Nc2ccccc2C(=O)O)cc1OC returned Cruzain Triton -9% and Cruzain inh noDet 0%.
For COC(=O)c1ccc(C23CC4(C2)[C@H](CN(Cc2ccc(-c5ccccc5)cc2)[C@@H]4c2ccccc2)C3c2ccc(C(F)(F)F)cc2)cc1 (some centres not stated) the results were Cruzain Triton 1% and Cruzain inh noDet inconclusive.
COc1ccc(C)cc1NC(=O)Nc1ccc(Br)cn1 was read as Cruzain Triton 3% and Cruzain inh noDet 25µM*.
For Cc1ccc2oc(-c3cccc(NC(=O)/C=C/c4cccc([N+](=O)[O-])c4)c3C)nc2c1 the results were Cruzain Triton -1% and Cruzain inh noDet 16µM*.
O=C(CSc1ncc2c(n1)-c1ccccc1N(Cc1ccc(F)cc1)S2(=O)=O)NCCc1ccccc1 was read as Cruzain Triton 2% and Cruzain inh noDet 0%.
Screening Cc1c(Cc2ccc3c(c2)OCO3)sc(NC(=O)c2ccccc2)c1C(N)=O returned Cruzain Triton -3% and Cruzain inh noDet 25µM*.
`Cc1ccccc1C(=O)NC(=S)Nc1sc2c(c1C#N)CCCC2` gave Cruzain Triton -4% and Cruzain inh noDet inconclusive.
For CCSc1nnc([C@@H](N)Cc2c[nH]c3ccccc23)o1 the results were Cruzain Triton 2% and Cruzain inh noDet 7%.
Cc1ccccc1NC(=O)CSc1nnc(-c2cccs2)o1 was read as Cruzain Triton -2% and Cruzain inh noDet 2%.
O=C(/C=C/c1cccc([N+](=O)[O-])c1)Nc1ccc(NC(=O)c2cccs2)cc1 was read as Cruzain Triton -8% and Cruzain inh noDet 20µM*.
`Nc1nc(-c2ccccc2)cs1` gave Cruzain Triton -1% and Cruzain inh noDet 4%.
Screening CCN(CC)S(=O)(=O)c1ccc2c(c1)nc(CN(C)C(=O)Nc1ccc(F)cc1)n2C returned Cruzain Triton 0% and Cruzain inh noDet 4%.
For COc1ccc(-n2nc(C(=O)c3cccs3)cc(-c3nc4ccccc4[nH]3)c2=N)cc1 the results were Cruzain Triton -12% and Cruzain inh noDet 3%.
`O=C(Nc1cccc(C(F)(F)F)c1)c1cc(S(=O)(=O)N2CCCCC2)ccc1N1CCOCC1` gave Cruzain Triton -12% and Cruzain inh noDet inconclusive.
For CCn1c(C)cc(/C=C2\SC(=O)N(CC(=O)Nc3ccc(C)c(C)c3)C2=O)c1C the results were Cruzain Triton 0% and Cruzain inh noDet 16µM*.
For N#Cc1nc(-c2cccc3ccccc23)oc1NCCN1CCCCC1 the results were Cruzain Triton 28µM* and Cruzain inh noDet -8%.
`O=c1c2ccccc2c2c(O)nc(-c3ccccc3)n2n1Cc1ccccc1` gave Cruzain Triton 1% and Cruzain inh noDet 4µM*.
`O=C(Nc1nc(-c2ccccc2)cs1)C1CCCN(S(=O)(=O)c2ccccc2)C1` (configuration not stated) gave Cruzain Triton 5% and Cruzain inh noDet 20µM*.
Screening Cc1ccc(NC(=O)CSc2nnc(C)s2)c(C)c1 returned Cruzain Triton 0% and Cruzain inh noDet -12%.
Screening Cc1c(NC(=O)C(C)(C)Oc2ccc(Cl)cc2)cccc1-c1nc2ccccc2o1 returned Cruzain Triton -5% and Cruzain inh noDet -9%.
Screening COc1ccc(CCNC(=O)C2=C(C)C(=O)OC23CCCCC3)c(OC)c1OC returned Cruzain Triton 2% and Cruzain inh noDet 8%.
CCc1ccc(C2CC(=O)N(c3cccc(C(F)(F)F)c3)C3=C2C(=O)OC3)cc1 (configuration not stated) was read as Cruzain Triton -8% and Cruzain inh noDet -5%.
